What all share (design): scale not given: direction of the effect not stated beside the values
For assay [1], the target named is Protein translocase subunit SecA (Escherichia coli (strain K12)) (UniProt P10408). The assay can be described thus: Assay to Identify E. coli SecA ATPase Inhibitors. The class given is functional. To be noted: 30 µM.
The target of assay [2] is T1, Ubiquitin-activating enzyme e1, putative (Leishmania donovani (strain BPK282A1)) (UniProt E9BSI1).
T1 sequence (whole entry): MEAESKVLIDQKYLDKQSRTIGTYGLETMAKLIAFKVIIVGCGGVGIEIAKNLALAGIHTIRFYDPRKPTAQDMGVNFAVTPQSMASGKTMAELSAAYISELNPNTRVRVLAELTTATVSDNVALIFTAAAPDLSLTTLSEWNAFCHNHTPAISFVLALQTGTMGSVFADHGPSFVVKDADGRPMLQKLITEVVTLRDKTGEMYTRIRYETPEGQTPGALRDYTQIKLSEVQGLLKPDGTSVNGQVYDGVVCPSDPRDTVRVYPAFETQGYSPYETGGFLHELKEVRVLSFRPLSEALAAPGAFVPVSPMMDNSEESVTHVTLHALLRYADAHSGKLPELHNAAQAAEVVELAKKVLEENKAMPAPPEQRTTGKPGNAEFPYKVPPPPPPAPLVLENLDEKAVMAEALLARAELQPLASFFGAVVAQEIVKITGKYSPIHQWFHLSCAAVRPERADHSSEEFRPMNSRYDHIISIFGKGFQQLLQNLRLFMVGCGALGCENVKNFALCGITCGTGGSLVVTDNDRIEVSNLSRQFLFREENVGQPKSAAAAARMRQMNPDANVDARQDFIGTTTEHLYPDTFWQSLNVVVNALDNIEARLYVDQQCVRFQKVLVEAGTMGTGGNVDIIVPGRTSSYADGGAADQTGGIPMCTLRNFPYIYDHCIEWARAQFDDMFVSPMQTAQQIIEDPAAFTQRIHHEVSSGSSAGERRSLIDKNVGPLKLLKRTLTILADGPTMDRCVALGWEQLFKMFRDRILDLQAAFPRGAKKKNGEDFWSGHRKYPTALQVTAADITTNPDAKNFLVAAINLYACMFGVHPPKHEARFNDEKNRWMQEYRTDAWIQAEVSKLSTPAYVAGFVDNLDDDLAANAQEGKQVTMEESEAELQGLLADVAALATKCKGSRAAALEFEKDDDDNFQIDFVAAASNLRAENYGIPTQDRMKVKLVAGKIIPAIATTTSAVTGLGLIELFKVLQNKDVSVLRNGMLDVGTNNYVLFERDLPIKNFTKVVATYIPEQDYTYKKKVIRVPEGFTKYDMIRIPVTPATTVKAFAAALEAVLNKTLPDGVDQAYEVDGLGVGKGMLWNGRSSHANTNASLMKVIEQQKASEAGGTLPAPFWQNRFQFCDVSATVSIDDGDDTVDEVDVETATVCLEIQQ
The assay can be described thus: Leishmania donovani Ubiquitin Activating Enzyme (LdE1). The class given is functional. To be noted: 30 µM.

Assay [3] has as its target AMP-activated protein kinase, AMPK (Homo sapiens) (UniProt P54646+O43741+P54619+Q9UGJ0+Q9Y478+Q13131+Q9UGI9). The assay can be described thus: AMP-dependent Kinase enzyme assay. An in vitro enzyme assay that detects ADP turnover that is directly proportional to AMPK activity. This uses naive AMPK that is activated during the assay with MK-8722. To be noted: 30 µM. The class given is functional.

The target in assay [4] is Sialic acid-binding Ig-like lectin 9 (Homo sapiens) (UniProt Q9Y336). Description: Hs-Siglec9 ALPHAscreen SOP 20170721. To be noted: 10 µM. A general note: In Alpha technology, singlet oxygen from a donor bead excites a nearby acceptor bead.
Chain of Sialic acid-binding Ig-like lectin 9 (Homo sapiens) (Q9Y336 whole entry): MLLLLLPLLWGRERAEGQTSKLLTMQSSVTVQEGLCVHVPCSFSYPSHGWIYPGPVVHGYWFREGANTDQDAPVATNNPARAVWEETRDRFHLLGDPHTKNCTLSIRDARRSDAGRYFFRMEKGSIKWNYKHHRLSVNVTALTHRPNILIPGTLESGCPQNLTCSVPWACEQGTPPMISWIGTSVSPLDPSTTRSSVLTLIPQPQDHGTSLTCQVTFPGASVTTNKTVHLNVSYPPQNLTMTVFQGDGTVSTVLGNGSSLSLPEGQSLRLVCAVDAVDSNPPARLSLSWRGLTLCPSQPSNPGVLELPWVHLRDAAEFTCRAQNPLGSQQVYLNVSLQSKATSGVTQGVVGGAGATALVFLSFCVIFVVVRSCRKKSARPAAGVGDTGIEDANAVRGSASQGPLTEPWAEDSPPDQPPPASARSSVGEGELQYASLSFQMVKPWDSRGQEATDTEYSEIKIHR
In another assay the test system is Trypanosoma cruzi. Description: Trypanosoma cruzi phosphomannomutase and mannose-1-phosphate guanylyltransferase assay. Format: functional. To be noted: 10 µM.
The target in assay [5] is T2, Arginase-2, mitochondrial (Homo sapiens) (UniProt P78540).
T2 sequence (whole entry): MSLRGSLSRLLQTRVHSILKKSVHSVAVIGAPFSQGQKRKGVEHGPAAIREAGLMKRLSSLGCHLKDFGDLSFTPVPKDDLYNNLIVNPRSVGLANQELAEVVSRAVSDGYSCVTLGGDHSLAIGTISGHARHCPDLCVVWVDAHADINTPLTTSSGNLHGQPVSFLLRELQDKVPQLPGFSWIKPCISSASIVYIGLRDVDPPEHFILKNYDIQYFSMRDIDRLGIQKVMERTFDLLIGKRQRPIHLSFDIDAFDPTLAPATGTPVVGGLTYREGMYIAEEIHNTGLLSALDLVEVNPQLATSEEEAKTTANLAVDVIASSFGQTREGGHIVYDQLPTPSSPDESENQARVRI
Description: in vitro enzyme assay to detect the production of urea directly proportional to the activity of Arginase II. Also: in the data most compounds retested in dose-response had high values. To be noted: 33.3 µM. Format: functional.

In assay [6] the target is T3, Proteasome subunit beta (Trypanosoma cruzi) (UniProt O96673).
T3 sequence (whole entry): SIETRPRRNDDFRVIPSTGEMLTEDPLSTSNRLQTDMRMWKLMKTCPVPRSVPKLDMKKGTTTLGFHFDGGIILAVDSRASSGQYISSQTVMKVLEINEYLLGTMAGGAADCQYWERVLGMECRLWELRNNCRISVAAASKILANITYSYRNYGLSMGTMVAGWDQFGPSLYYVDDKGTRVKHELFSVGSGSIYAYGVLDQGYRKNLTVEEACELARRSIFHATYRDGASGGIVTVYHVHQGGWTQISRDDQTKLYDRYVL
The assay can be described thus: Trypanosoma cruzi proteasome chymotrypsin-like activity (TcProtChymo) assay. Also: in the data most compounds retested in dose-response had high values. The class given is functional. To be noted: 9.37 µM.

For another assay, the species on record is Homo sapiens. Description: To identify inhibition of the IFN signalling (Jak-Stat) pathway via expression of an eGFP reporter gene under the control of an IFN-stimulated response element (ISRE) containing MxA promoter. The class given is functional. To be noted: 30 µM. (In general: A reporter such as luciferase makes a cellular process visible.)
The target of assay [7] is T4, Tyrosyl-tRNA synthetase, putative (Trypanosoma cruzi (strain CL Brener)) (UniProt Q4DSP6).
T4 sequence (whole entry): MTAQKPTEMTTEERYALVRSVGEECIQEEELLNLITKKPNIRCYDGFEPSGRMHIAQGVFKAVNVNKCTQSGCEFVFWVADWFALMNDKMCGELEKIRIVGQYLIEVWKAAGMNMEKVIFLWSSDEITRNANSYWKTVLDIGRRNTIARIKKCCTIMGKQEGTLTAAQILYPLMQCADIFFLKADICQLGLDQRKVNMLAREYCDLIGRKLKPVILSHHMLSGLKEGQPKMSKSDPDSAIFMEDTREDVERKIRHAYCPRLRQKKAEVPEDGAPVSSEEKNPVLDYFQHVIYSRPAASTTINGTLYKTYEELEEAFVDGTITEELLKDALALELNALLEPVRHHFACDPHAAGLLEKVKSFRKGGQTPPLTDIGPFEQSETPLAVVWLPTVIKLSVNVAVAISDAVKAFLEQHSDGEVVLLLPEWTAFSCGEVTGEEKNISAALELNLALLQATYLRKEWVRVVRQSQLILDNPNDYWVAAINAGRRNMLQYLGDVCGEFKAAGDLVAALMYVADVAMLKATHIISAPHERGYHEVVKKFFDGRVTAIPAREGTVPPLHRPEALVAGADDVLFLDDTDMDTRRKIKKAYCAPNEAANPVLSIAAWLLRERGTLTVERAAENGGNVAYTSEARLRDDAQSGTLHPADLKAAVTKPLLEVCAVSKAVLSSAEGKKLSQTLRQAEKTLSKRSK
The assay can be described thus: Trypanosoma cruzi tyrosyl tRNA synthetase (TcYRS) _High Tyrosine SOP. Also: in the data most compounds retested in dose-response had high values. The class given is functional. To be noted: 30 µM.

Assay [8] concerns the target T4, Tyrosyl-tRNA synthetase, putative (Trypanosoma cruzi (strain CL Brener)). Description: Trypanosoma cruzi tyrosyl tRNA synthetase (TcYRS) SOP. The class given is functional. To be noted: 30 µM.
The target of assay [9] is Chromo domain-containing protein 1 (Saccharomyces cerevisiae (strain ATCC 204508 / S288c) (Baker's yeast)) (UniProt P32657). Description: ScCHD-1 Enzyme Inhibition Assay. Also: in the data most compounds retested in dose-response had high values. The class given is functional. To be noted: 30 µM.
Chain of Chromo domain-containing protein 1 (Saccharomyces cerevisiae (strain ATCC 204508 / S288c) (Baker's yeast)) (P32657 whole entry, the tested form may be a part): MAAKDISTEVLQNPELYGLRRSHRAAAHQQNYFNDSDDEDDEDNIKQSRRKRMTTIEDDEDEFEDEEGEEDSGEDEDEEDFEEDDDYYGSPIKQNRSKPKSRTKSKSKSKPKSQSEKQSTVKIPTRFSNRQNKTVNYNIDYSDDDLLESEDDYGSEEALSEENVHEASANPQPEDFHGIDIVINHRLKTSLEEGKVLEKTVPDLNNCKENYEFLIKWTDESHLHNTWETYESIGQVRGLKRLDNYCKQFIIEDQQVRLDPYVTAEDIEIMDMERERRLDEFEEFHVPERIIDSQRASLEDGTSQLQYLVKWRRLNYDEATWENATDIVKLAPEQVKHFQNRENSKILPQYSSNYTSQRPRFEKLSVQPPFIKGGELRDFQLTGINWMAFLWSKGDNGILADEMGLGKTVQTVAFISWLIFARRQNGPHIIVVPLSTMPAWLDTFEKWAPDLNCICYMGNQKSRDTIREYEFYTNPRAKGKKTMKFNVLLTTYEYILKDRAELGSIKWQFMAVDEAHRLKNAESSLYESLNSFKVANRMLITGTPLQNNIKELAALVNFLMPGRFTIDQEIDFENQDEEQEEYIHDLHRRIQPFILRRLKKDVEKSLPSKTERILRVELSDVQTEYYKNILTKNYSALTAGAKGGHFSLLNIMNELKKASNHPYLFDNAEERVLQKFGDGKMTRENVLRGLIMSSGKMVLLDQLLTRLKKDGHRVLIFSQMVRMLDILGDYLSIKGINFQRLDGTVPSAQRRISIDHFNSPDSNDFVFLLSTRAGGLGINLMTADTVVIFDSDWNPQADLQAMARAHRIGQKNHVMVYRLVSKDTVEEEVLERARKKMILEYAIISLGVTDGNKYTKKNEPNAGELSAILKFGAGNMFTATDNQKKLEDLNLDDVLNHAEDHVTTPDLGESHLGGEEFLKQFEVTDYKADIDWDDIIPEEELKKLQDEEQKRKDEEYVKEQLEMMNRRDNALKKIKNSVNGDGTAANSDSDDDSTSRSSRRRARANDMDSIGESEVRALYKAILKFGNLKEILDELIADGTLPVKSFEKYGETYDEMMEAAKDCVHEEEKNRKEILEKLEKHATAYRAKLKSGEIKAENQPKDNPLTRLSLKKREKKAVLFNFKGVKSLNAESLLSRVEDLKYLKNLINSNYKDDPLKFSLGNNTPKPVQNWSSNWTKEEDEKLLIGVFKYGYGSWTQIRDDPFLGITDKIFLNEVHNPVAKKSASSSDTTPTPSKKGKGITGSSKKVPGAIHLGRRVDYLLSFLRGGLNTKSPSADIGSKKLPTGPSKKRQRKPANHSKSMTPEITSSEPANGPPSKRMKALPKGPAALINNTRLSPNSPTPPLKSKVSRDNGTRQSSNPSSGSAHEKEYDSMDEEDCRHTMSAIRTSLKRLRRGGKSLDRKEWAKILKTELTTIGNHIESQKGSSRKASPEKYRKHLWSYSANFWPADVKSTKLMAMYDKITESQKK

The text below walks through data of ChEMBL document CHEMBL3988442, “University of Dundee, Small-Polar-MMV Screening Library” (2021).

For some of these results: Entries with a potency or affinity are not part of this list.

Chain of Protein translocase subunit SecA (Escherichia coli (strain K12)) (P10408 whole entry): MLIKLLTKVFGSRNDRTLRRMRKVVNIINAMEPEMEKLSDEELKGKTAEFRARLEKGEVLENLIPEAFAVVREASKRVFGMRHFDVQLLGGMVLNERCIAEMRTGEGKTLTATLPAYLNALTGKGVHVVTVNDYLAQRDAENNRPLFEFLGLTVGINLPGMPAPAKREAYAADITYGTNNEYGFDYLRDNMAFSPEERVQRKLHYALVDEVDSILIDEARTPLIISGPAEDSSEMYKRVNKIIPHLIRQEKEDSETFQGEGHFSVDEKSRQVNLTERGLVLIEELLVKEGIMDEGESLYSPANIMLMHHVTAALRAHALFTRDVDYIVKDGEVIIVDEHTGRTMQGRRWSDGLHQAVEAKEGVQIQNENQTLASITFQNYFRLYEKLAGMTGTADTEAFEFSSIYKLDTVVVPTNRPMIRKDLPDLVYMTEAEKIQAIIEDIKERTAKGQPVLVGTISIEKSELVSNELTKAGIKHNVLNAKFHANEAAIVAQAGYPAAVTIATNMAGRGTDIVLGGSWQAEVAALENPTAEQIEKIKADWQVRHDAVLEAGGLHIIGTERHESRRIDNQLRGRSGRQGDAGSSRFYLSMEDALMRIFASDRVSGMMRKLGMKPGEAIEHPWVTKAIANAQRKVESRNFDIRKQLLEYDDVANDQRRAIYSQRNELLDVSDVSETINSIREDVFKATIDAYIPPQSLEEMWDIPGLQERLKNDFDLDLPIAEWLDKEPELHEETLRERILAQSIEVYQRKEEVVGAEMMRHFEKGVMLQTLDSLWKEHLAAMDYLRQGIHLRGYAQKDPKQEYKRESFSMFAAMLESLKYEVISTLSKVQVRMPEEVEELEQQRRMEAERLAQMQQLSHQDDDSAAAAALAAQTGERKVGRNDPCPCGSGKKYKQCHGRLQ

Turning to `Cc1nn(C)c(N2CCOCC2)c1CNC1CCOc2ccccc21` (stereo not drawn), the Percent Effect in assay [1] was -4.35%; in assay [2], 10.1%; in [3] it was -4.31%; in assay [4], 8.19%; in the assay on Trypanosoma cruzi it was 1.04%; in assay [5], 0.38%. The Percent Effect was 2.54% in [6]; -11.4% in the assay filed under Homo sapiens; 7.39% in assay [7]; 11.4% in assay [8]; -3.12% in assay [9].
On to `Cc1ncc(C)c(N2CCCC(CO)(Cc3cccc(Cl)c3)C2)n1` (stereo not drawn), for which the Percent Effect is -3.59% in assay [1]; 13% in [2]; 3.66% in assay [3]; 15.9% in assay [4]; 5.61% with Trypanosoma cruzi; 9.65% in assay [5]. Also, the Percent Effect in assay [6] is 13.1%; in the assay filed under Homo sapiens, 34%; in assay [7], 7.53%; in [8] it was 13.6%; in assay [9] it was -6.49%.
In the case of `O=C(NCCN1CCCCC1)c1nc2ccccc2c(=O)[nH]1`, the Percent Effect in assay [1] was 4.74%; in assay [2], 9.33%; in [3], -7.18%; in assay [4] it was -5.32%; in the assay with Trypanosoma cruzi, -8.05%; in assay [5] it was -13.6%. Besides, the Percent Effect is 13.7% in assay [6]; -0.00779% in the assay listed under Homo sapiens; 0% in assay [7]; 10.3% in assay [8]; -9.94% in assay [9].
Take `Cc1nc(C)n(C2CCCN(C(=O)c3ccc4c(c3)COC4)C2)n1` (stereo not drawn): the Percent Effect in assay [1] is -2.83%; in assay [2], 13.5%; in assay [3] it was -5.96%; in assay [4], 7.05%; in the assay on Trypanosoma cruzi, 7.15%; in [5], 2.4%. Besides, the Percent Effect was -4.67% in assay [6]; 6.78% in the assay filed under Homo sapiens; 2.97% in [7]; 11% in assay [8]; 0.576% in assay [9].
Regarding `Cn1cc(CN2CCCN(C(=O)c3ccc4c(c3)COC4)CC2)cn1`, the Percent Effect in [1] is -5.64%; in [2], 18.4%; in assay [3], -1.04%; in assay [4], 13.2%; with Trypanosoma cruzi, -3.27%; in assay [5], -2.16%. Besides, the Percent Effect is 12.6% in assay [6]; 8.45% in the assay filed under Homo sapiens; 7.39% in assay [7]; 11.1% in assay [8]; -0.916% in [9].
Take `Clc1snnc1CN1CCCCC1Cn1cncn1` (stereo not drawn): the Percent Effect was -0.0251% in [1]; 17.7% in [2]; -10.2% in [3]; -9.75% in assay [4]; -2.17% with Trypanosoma cruzi; 2.66% in [5]. The Percent Effect in assay [6] is 13.2%; in the assay filed under Homo sapiens, 5.04%; in assay [7], 12.3%; in assay [8], 24.1%; in assay [9], -4.67%.
As to `COc1cccc(CCC2CCCN(C(=O)c3n[nH]c4c3CCC4)C2)c1` (stereo not drawn), the Percent Effect in assay [1] is -4.51%; in assay [2], -18.9%; in assay [3] it was 3.21%; in assay [4], 4.19%; in the assay on Trypanosoma cruzi it was -1.35%; in assay [5], -8.1%. In addition, the Percent Effect is 5.69% in assay [6]; 46.1% in the assay listed under Homo sapiens; 11.1% in assay [7]; 2.44% in assay [8]; -1.85% in [9].
Turning to `Cc1cccc(COC[C@]23COC[C@H]2CN(C(=O)c2ccsc2)C3)n1`, the Percent Effect in assay [1] was -1.49%; in assay [2], 5.41%; in assay [3] it was 1.58%; in [4] it was 0.368%; in the assay on Trypanosoma cruzi, 1.95%; in assay [5] it was 27.9%. Further, the Percent Effect in assay [6] is 10.9%; in the assay filed under Homo sapiens, -2.76%; in assay [7], 8.91%; in assay [8], 13.4%; in assay [9], -5.97%.
